The whole screen tested about 220,000 compounds, of which about 2,400 (1.1%) were called active. This is one part of a sample in which actives are shown more often than they occur.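 How the source made its calls: active means inhibition above a per-campaign cutoff, the mean inhibition of all tested compounds plus 3 SD (cut at about 27% in these data); inactive means the rest.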
Assay: growth loss in parental Ba/F3 cells – cell-based, murine pro-B, CellTiter-Glo luminescence, counter-screen for JAK2V617F inhibitor project (AID 1486);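 further: 0% = DMSO wells and 100% = JAK Inhibitor I control wells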
Conditions: Ba/F3 parental viability, CellTiter-Glo ATP luminescence; at 5.6 µM; stronger effect = higher value

SMILES	inhibition
CCCCCc1ccc(-c2ccc(OCC)cc2)nc1	3.47% (inactive)
N#Cc1ccccc1NC(=O)c1cccc(COc2ccc(Cl)cc2Cl)c1	1.93% (inactive)
Cc1csc(NC(=O)c2ccc(-c3ccc(Cl)cc3Cl)o2)n1	5.38% (inactive)
COc1cc(OC)cc(C(=O)NCC(=O)OCc2csc(-c3ccccc3)n2)c1	10.9% (inactive)
Cc1ccc(C2CCN(C(=S)Nc3cccc(Cl)c3)C2)cc1 (centres undefined)	54% (active)
COc1cc(OC)c(OC)cc1/C=N/Nc1ncnc2c1[nH]c1ccc(C)cc12	-0.75% (inactive)
CC1=C/C(=N\OS(=O)(=O)c2ccccc2)C=CC1=O	32.1% (active)
CCCNC(=O)OC[C@H]1O[C@H](CCO/N=C/[C@@H](NS(=O)(=O)c2ccc(C)cc2)[C@H](C)/C=C/CC(=O)OC)C=C[C@@H]1Oc1ccc(OC)cc1	1.98% (inactive)
CSc1ccc(/C=N/NC(=O)c2cccc(Cl)c2)cc1	1.81% (inactive)
Cc1ccc(C(=O)COc2cccc(NC(=O)c3ccco3)c2)cc1	95.5% (active)
CCOC(=O)C1=C(c2ccc(OC)cc2)C(=O)c2ccccc2C1=O	29.1% (active)
CNC(=O)c1csc(Cc2c(Cl)sc3ccc(Cl)cc23)n1	-0.25% (inactive)
CC1(C)CC(CNCCC(c2ccc(F)cc2)c2ccco2)CCO1 (centres undefined)	4.73% (inactive)
COC(=O)C1NN=C(C(=O)c2ccc(Br)cc2)C1c1cccc(Br)c1 (centres undefined)	5.65% (inactive)
COC(=O)CNC(=O)c1ccccc1F	3.61% (inactive)
COc1ccc(C(=O)NN(C)c2nc(-c3ccccc3)cc(C)c2S(C)(=O)=O)cc1	6.2% (inactive)
COc1cccc(C(O)Cc2nc3ccccc3n2C)c1OC (centres undefined)	0.12% (inactive)
Cc1ccc(F)cc1NC(=O)Cc1nn(C)c(=O)c2ccccc12	37.3% (active)
Cn1ncc2c(NNC(=O)Cc3cccc4ccccc34)ncnc21	6.49% (inactive)
COc1ccc(Br)cc1CN(C)CC(=O)Nc1cc([N+](=O)[O-])ccc1OC	-2.62% (inactive)
CN(Cc1ccccc1)Cc1ccccc1F	10.4% (inactive)
O=C1CCCN1CCCNc1ncnc2c1[nH]c1ccccc12	2.08% (inactive)
CCOc1ccc(Br)cc1CSC(=N)N	6.11% (inactive)
O=c1c2ccccc2nc2n1C(CSc1ccc(F)cc1)CN2 (centres undefined)	3.79% (inactive)
